Only a selection was taken, and hits are over-represented in it overall.
Shiga toxin inh: Shiga toxin inhibition; Vero cells, Shiga toxin protein synthesis inhibition reporter; inhibition, % at 38.7 µM; 9.2% of 290,000 active; AID 2315; in the data active means inhibition mostly above about 28%, no sharp cut-off; inactive means mostly below about 43%; further: 0% is about no effect
SARS PLP yeast: SARS-CoV PLP inhibition in yeast; Potency, µM (top dose mostly 32.9 µM), inactives show at the top dose activity, positive = growth rescue, most hits filed as activators; S. cerevisiae expressing SARS-CoV PLpro, growth rescue; AID 485353; 0.19% of 330,000 active; calls by dose curve; further: potency means the concentration at half of the fitted maximal effect; 0% is about no effect; nearly all actives have a fitted effect of over 55% in size
Cycloheximide cs: counter-screen for Shiga toxin inhibitors: cycloheximide protein synthesis inhibition; cell reporter, cycloheximide protein synthesis inhibition counterscreen; max response, %; 12% of 300,000 active; AID 2314; in the data active means max response mostly above about 13%, no sharp cut-off; inactive means mostly below about 14%; further: read at 38.3 µM for the half of the compounds with a filed dose; 0% is about no effect
AMA1 RON2 block: AMA1-RON2 (P. falciparum) interaction inhibition | AlphaScreen AMA1-biotinylated RON2 peptide binding | 0.2% of 360,000 active | Potency, µM (series often up to 58.2 µM), for the others: at the top dose activity change, negative = inhibition, actives largely listed as inhibitors | AID 720542;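 further: potency means the concentration at half of the fitted maximal effect; 0% = vehicle wells and -100% = peptide control; nearly all actives have a fitted effect of over 45% in size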
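AMA1 (3D7) with his tag at 25 nM final met compounds first, then biotinylated RON2 peptide at 25 nM; detection used donor plus acceptor beads, 10 µg/mL apiece, read by AlphaScreen after 30 min at room temperature.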
AmpC no deterg: AmpC beta-lactamase inhibition without detergent. AmpC nitrocefin hydrolysis, absorbance 480 nm, 0.0001% Triton. 0.52% of 330,000 active. Potency, µM (titrated, usually from 57.1 µM), without a hit: at the highest dose activity change, negative = inhibition, usual class: inhibitors. P00811;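 further: potency means the concentration at half of the fitted maximal effect; plate controls were no compound for no effect and no enzyme for full effect; nearly all actives have a fitted effect of over 20% in size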
Target sequence (P00811 whole entry, looked up): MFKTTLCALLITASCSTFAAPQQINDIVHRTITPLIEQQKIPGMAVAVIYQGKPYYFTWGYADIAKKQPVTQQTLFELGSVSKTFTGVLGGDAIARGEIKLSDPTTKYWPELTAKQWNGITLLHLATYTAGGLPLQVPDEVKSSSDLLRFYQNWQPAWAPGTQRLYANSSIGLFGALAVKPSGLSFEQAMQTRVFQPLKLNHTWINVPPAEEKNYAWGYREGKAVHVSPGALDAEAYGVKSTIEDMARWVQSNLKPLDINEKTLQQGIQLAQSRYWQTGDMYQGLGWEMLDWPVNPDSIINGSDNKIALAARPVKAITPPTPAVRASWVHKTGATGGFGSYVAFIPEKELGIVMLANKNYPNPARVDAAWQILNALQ
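AmpC (5.3 nM in the dispensed reagent) in 20 mM phosphate pH 7.0 with 0.01% (detergent screen) or 0.0001% Triton X-100 was preincubated with compounds for 15 min at room temperature. Nitrocefin was then added from an 800 uM solution, and hydrolysis was followed at 480 nm.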
AmpC detergent: blocks E. coli AmpC beta-lactamase in detergent assay. P00811. AmpC hydrolysis of nitrocefin, absorbance 480 nm, 0.01% Triton. Potency, µM (doses to about 114 µM), without a hit: at the top dose activity change, negative = inhibition, most hits filed as inhibitors. 0.041% of 370,000 active;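 further: potency means the concentration at half of the fitted maximal effect; 0% = no-compound wells and -100% = no-enzyme wells; nearly all actives have a fitted effect of over 25% in size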
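AmpC (5.3 nM in the dispensed reagent) in 20 mM phosphate pH 7.0 with 0.01% (detergent screen) or 0.0001% Triton X-100 was preincubated with compounds for 15 min at room temperature. Nitrocefin was then added from an 800 uM solution, and hydrolysis was followed at 480 nm.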
The depositor's hits bear a star; u = inconclusive; x = not tested or not shown; + = active, no number; [ ] = another dose, or the depositor's remark. Unless noted, the call rests on the fitted dose curve; in most records, active means well fitted curve in the direction sought with a large enough effect; inconclusive means small, poorly fitted or top-dose-only effect, or another doubt; inactive means no such curve, though single readings can be large; an effect the other way counts as inactive or inconclusive.

SMILES	Shiga toxin inh	SARS PLP yeast	Cycloheximide cs	AMA1 RON2 block	AmpC no deterg	AmpC detergent
COc1ccc(OCc2cccc(C(=O)Nc3cc(C)on3)c2)cc1	+	4%	91*	6%	-32%	3%
CSCC(=O)NC1CCCc2c1cnn2-c1ccc(C)c(C)c1 (stereo not given)	58*	-2%	14	-7%	13%	2%
Oc1ccc(C[C@H]2CNCCN2CCc2cccc3ccccc23)cc1	x	4%	x	-11%	23%	-9%
c1ccc(CCNc2nc3ccccc3s2)cc1	85*	-25%	67*	9%	-11%	5%
O=C(CCN1C(=O)c2ccccc2C1=O)N1CCN(Cc2ccccc2)CC1	0	-44%	-1	12%	3%	0%
COc1ccc2cc3c(nc2c1)OCC3	102*	-1%	20*	9%	-20%	-1%
CN1C(=O)[C@H]2[C@@H](c3ccc(C(F)(F)F)cc3)N[C@]3(CCCN(Cc4ccc(F)cc4)C3=O)[C@H]2C1=O	x	x	x	10%	x	x
Cc1ccccc1N1C(=O)CC(N2CCN(C(=O)c3ccco3)CC2)C1=O (stereo not given)	-9	-1%	8	-9%	-24%	7%
COc1ccc(N=Nc2cnc(C)nc2-c2ccccc2)cc1	22	-1%	8	u	u	1%
COc1ccccc1NC(=O)Nc1ccc(N2CCOCC2)cc1	84*	-5%	51*	-22%	-16%	0%
CCn1c(-c2cc(Br)ccc2O)n[nH]c1=S	x	x	x	44%	x	x
O=C(COc1ccccc1F)Nc1ccc2c(c1)OCCO2	103*	-1%	56*	-5%	-9%	-3%
O=C(Nc1cccc(-c2cnc3ccccc3n2)c1)c1ccccc1	47	12%	31	-1%	-23%	-8%
CN1C/C(=C\c2ccc(N3CCOCC3)cc2)C(=O)/C(=C/c2ccc(N3CCOCC3)cc2)C1	-1	10µM*	6	-5%	70%	-13%
COc1cccc(CN2CCCC(C(=O)N3CCCCC3)C2)c1OC (stereo not given)	11	6%	-2	u	-12%	-14%
COc1ccc2c(c1)NP(=S)(Oc1ccccc1)N2 (stereo not given)	86*	-5%	64*	46%	-21%	-20%
O=C(/C=C/Nc1ccc(Br)cc1F)c1ccccc1	41*	-17%	38*	-9%	-31%	0%
Cc1cc(C(=O)COC(=O)CC2Sc3ccccc3NC2=O)c(C)n1-c1ccc2c(c1)OCO2 (stereo not given)	37	-2%	27*	-10%	-23%	0%
O=C(NCCc1csc(-c2ccccc2)n1)c1ccco1	41	-4%	13	2%	-13%	9%
COC(=O)c1sccc1S(=O)(=O)N(CC(=O)Nc1cc(C)cc(C)c1)c1ccc(Cl)cc1	x	x	x	x	x	-4%
c1ccc(-c2ccc(-c3nccc4ccccc34)[nH]2)cc1	14	-6%	29*	x	-40%	-1%
O=C(CC1Sc2ccccc2NC1=O)OCC(=O)N1CCc2ccccc21 (stereo not given)	92*	1%	32*	-8%	-17%	u
COc1ccc(CC2(CO)CCN(Cc3cccnc3)CC2)cc1	33	-1%	38*	15%	11%	4%
COC(=O)c1ccc(COc2ccc(NC(C)=O)cc2)o1	16	0%	-1	-15%	-7%	1%
O=C(N/N=C/c1ccsc1)c1ccc2c(c1)OCO2	x	-1%	x	9%[11.6 µM]	-21%	-10%
SMILES	Shiga toxin inh	SARS PLP yeast	Cycloheximide cs	AMA1 RON2 block	AmpC no deterg	AmpC detergent
S=C(N/N=C/c1ccc2c(c1)OCO2)NC1CC2CCC1C2 (stereo not given)	63*	0%	35*	59%	-39%	1%
O=C(Nc1ccc(Cl)cc1)N(C1=NCCC1)c1ccc(OC(F)F)cc1	75*	-13%	41*	-5%	-26%	0%
CCN(CC)S(=O)(=O)c1ccc(C)c(NC(=O)CN2CCN(Cc3ccccc3)CC2)c1	3	-1%	-7	-18%	167%	-3%
O=C(Nc1ccc(N2CCOCC2)cc1)c1cc2c(s1)CCCCC2	44	-1%	12	-29%	52%	0%
CCCCCn1c(=O)c(F)cn(Cc2ccc(OC)c([N+](=O)[O-])c2)c1=O	-5	-2%	-4	12%	-1%	-5%
O=C(O)CCC(=O)N1CCN(c2ccccn2)CC1	-11	2%	-2	-16%	-19%	3%
CCCC(=O)Nc1sc2c(c1C#N)CCCCC2	47*	-15%	37*	-1%	-25%	-6%
S=C(NCCCN1CCOCC1)NN=C1c2ccccc2-c2ccccc21	x	x	x	22%	x	x
Cn1c2cc(B(O)O)sc2c2cnn(Cc3c(F)cccc3F)c(=O)c21	x	3%	x	x	5.6µM*	2.5µM*
Cc1cccc(NC(=O)Nc2ccc([N+](=O)[O-])cc2)n1	19	-5%	15	15%	-10%	-15%
COc1ccc(-c2cn(Cc3ccc(C(=O)c4ccccc4)cc3)nn2)cc1	62*	4%	43*	-1%	-17%	8%
CCN1CCN(c2cc(C)c3cc(NC(=S)N4CC(C)CC(C)C4)ccc3n2)CC1 (stereo not given)	22	-3%	8	1%	172%	3%
Cc1ccc(-c2ccccc2)n1-c1cccc(C(=O)O)c1	163*	-4%	66*	-4%	-21%	4%
Cc1ccc(S(=O)(=O)NCCC2(C(C)C)CCOC(C)(C)C2)cc1 (stereo not given)	-19	30%	-2	-3%	16%	u
COc1cnc(-c2ccccn2)nc1Oc1ccc(Cl)cc1	-8	-18%	20	10%	93%	-12%
O=c1oc(-c2ccc([N+](=O)[O-])cc2)nc2ccccc12	-10	0%	4	-8%	-3%	-3%
O=C(Nc1cccc(Cl)c1)c1cc(-c2ccc3c(c2)OCO3)on1	x	x	x	x	x	26%
Cc1ccc(C)c(C(=O)CSc2nnnn2-c2cccnc2)c1	29	-5%	10	6%	-12%	8%
COc1ccc(-c2cnc3ncnn3c2N)cc1	7	0%	-5	7%	-16%	6%
CCOc1ccc(-c2nnn(CC(=O)NCc3ccc(OC)cc3)n2)cc1OCC	-15	6%	-7	0%	-1%	u
COc1ccc(-c2nc(N3CCN(S(=O)(=O)c4ccc(C)cc4)CC3)c3ccccc3n2)cc1	73	x	27*	x	x	x
Cc1ccc(C)n1-c1ccc(-c2nnco2)cc1	-4	-2%	6	x	13%	u
Fc1ccccc1COc1ccc(-c2nnn(Cc3ccccc3F)n2)cc1	13	12%	-1	36%	-22%	u
CC(=O)NC(=S)Nc1ccc(NC(=O)COc2ccc(Cl)cc2Cl)cc1	66	2%	16	16%	-23%	-2%
O=C(/C=C/c1c(Cl)cccc1Cl)n1cccn1	14	-41%	9.8*	-18%	-21%	-12%
C=CCN1N=C(/C=C/c2ccc(OC)cc2)CCC1=O	115*	-3%	54*	-2%	2%	4%

High-throughput results as filed in PubChem BioAssay.
